From PubChem BioAssay (NCATS) come the findings set out here.

Experiment in all cases: qHTS profiling for inhibitors of Plasmodium falciparum proliferation (AID 504749); note: nearly all actives have a fitted effect of over 60% in size
Conditions in all cases: P. falciparum in erythrocytes, SYBR Green DNA, 72 h; series mostly up to 28.7 µM
In general terms: qHTS replaces the single test concentration by a dilution series.

For one assay, the system named is AA1029. The essentials:
(§1)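 Three-day growth assay of blood-stage parasites in erythrocytes (0.3% parasitemia, 2.5% hematocrit) at 37 C, 5% CO2, quantified by SYBR Green DNA staining after overnight detergent lysis.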

In the next assay the test system is AS120. The essentials: as §1
A further assay has as its system C2A. The essentials:
as §1

The next assay concerns CP201. An outline of the steps: as §1
The next assay concerns CP203. An outline of the steps:
as §1

The subject of another assay is CP237. The essentials: as §1
For the next assay, the system named is CP250. The essentials:
as §1

For the next assay, the system named is CP256. An outline of the steps:
as §1

The next assay deals with CP268. An outline of the steps:
as §1

The test system of another assay is CP305. The essentials: as §1
The subject of another assay is CP315. An outline of the steps:
as §1

The subject of a further assay is CP325. An outline of the steps: as §1
The test system of the next assay is DIV30. An outline of the steps: as §1
The next assay relates to HB3. The essentials: as §1
A further assay relates to JCK. An outline of the steps: as §1
The test system of a further assay is N140. An outline of the steps: as §1
For another assay, the system named is P94_40. The essentials:
as §1

The subject of another assay is PAD. An outline of the steps: as §1
The test system of another assay is SC27B. The essentials:
as §1

A further assay has as its system TAB113. An outline of the steps: as §1

The structures appear in SMILES notation. Results filed as inconclusive are left out. Calls of active or inactive are those of the source. Calls come from the whole dose curve; as a rule, active = well fitted inhibition curve with a large enough effect; inconclusive = small, poorly fitted or top-dose-only effect; inactive = flat fitted curve, though single readings scatter.
Potency is the fitted concentration of half-maximal effect.

For `CN(C)CC/C=C1\c2ccccc2COc2ccc(CC(=O)O)cc21`, the Potency entry with AA1029, with AS120, with C2A, in the assay with CP201, in the assay on CP203 and in the assay on CP237 was “inactive” in each case. Also, the Potency entry in the assay with CP250, with CP256, in the assay with CP268, with CP305, in the assay with CP315 and with CP325 was “inactive” each time. The Potency result in the assay with DIV30, with HB3, with JCK, in the assay on N140, in the assay with P94_40 and with PAD was “inactive” throughout. Further, the Potency entry in the assay on SC27B and with TAB113 was “inactive” throughout.

Take `CC1(C)OC[C@@H]2O[C@@]3(C(=O)O)OC(C)(C)O[C@@H]3[C@@H]2O1`: the Potency entry in the assay on AA1029, in the assay with AS120, in the assay on C2A, in the assay on CP201, with CP203 and in the assay on CP237 was “inactive” throughout. Besides, the Potency entry with CP250, in the assay with CP256, in the assay with CP268, in the assay with CP305, in the assay on CP315 and in the assay on CP325 was “inactive” each time. For the same compound, the Potency result in the assay on DIV30, with HB3, with JCK, in the assay on N140, with P94_40 and with PAD was “inactive” throughout. The Potency result in the assay with SC27B and in the assay on TAB113 was “inactive” throughout.

As for `O=C1C(I)=CC(=C(c2cc(I)c(O)c(I)c2)c2ccccc2C(=O)O)C=C1I`, the Potency entry with AA1029, in the assay on AS120, with C2A, in the assay on CP201, in the assay with CP203 and with CP237 was “inactive” each time. Further, the Potency entry in the assay on CP250, in the assay with CP256, with CP268, with CP305, in the assay on CP315 and in the assay with CP325 was “inactive” throughout. Moreover, the Potency entry in the assay with DIV30, in the assay on HB3, in the assay on JCK, in the assay with N140, in the assay with P94_40 and with PAD was “inactive” in each case. Besides, the Potency entry in the assay on SC27B and in the assay with TAB113 was “inactive” in each case.

In the case of `CC1OC(OC2CCC3(C)C(CCC4C3CC(O)C3(C)C(C5=CC(=O)OC5)CCC43O)C2)CC(O)C1OC1CC(O)C(OC2CC(O)C(OC3OC(CO)C(O)C(O)C3O)C(C)O2)C(C)O1` (stereo not drawn), the Potency entry with AA1029, with AS120, in the assay with C2A, with CP201, in the assay on CP203 and with CP237 was “inactive” in each case. In addition, the Potency result with CP250, with CP256, with CP268, in the assay with CP305, in the assay on CP315 and with CP325 was “inactive” throughout. Besides, the Potency entry in the assay on DIV30, with HB3, in the assay with JCK, in the assay on N140, in the assay on P94_40 and in the assay with PAD was “inactive” throughout. Also, the Potency entry with SC27B and in the assay on TAB113 was “inactive” in each case.

`CCCC(=O)O[C@]1(C(=O)COC(C)=O)CC[C@H]2C3C[C@H](F)C4=CC(=O)C=CC4(C)[C@@]3(F)[C@@H](O)CC21C` (stereo partly drawn): the Potency entry in the assay with AA1029, with AS120, in the assay on C2A, in the assay on CP201, with CP203 and in the assay with CP237 was “inactive” each time. The Potency entry with CP250, in the assay with CP256, with CP268, in the assay on CP305, in the assay with CP315 and in the assay on CP325 was “inactive” in each case. In addition, the Potency entry in the assay on DIV30, in the assay with HB3, in the assay with JCK, with N140, in the assay on P94_40 and with SC27B was “inactive” in each case. Besides, in the assay on TAB113, the Potency result was “inactive”.

Consider `CC1CCC(C(C)C)C(O)C1` (stereo not drawn), for which the Potency result in the assay on AA1029, with AS120, in the assay on C2A, with CP201, in the assay with CP203 and in the assay on CP237 was “inactive” throughout. Moreover, the Potency entry in the assay with CP250, in the assay with CP256, in the assay with CP268, in the assay on CP305, in the assay with CP315 and in the assay on CP325 was “inactive” each time. Moreover, the Potency result with DIV30, in the assay with HB3, in the assay with JCK, in the assay on N140, in the assay on P94_40 and in the assay with PAD was “inactive” in each case. The Potency entry in the assay on SC27B and in the assay with TAB113 was “inactive” each time.

`C=C1NC(=O)c2cc(CN(C)c3ccc(C(=O)N[C@@H](CCC(=O)O)C(=O)O)s3)ccc2N1`: the Potency result in the assay on AA1029, in the assay on AS120, with C2A, in the assay with CP201, in the assay with CP203 and in the assay with CP250 was “inactive” throughout. The Potency entry in the assay on CP256, in the assay with CP268, with CP305, in the assay on CP315, in the assay on CP325 and with DIV30 was “inactive” each time. Also, the Potency result with HB3, with JCK, in the assay on N140, in the assay on P94_40, in the assay on SC27B and in the assay with TAB113 was “inactive” throughout.

For `CNC1C(O)C(OC2C(NC(=O)C(O)CN)CC(N)C(OC3OC(CN)C(O)C(O)C3O)C2O)OCC1(C)O` (stereo not drawn), the Potency result in the assay with AA1029, with AS120, with C2A, in the assay on CP201, in the assay with CP203 and with CP237 was “inactive” each time. The Potency result with CP250, in the assay on CP256, in the assay with CP268, in the assay on CP305, in the assay on CP315 and with CP325 was “inactive” throughout. Besides, the Potency result with DIV30, in the assay with HB3, in the assay with JCK, in the assay with N140, in the assay with P94_40 and with PAD was “inactive” throughout. Also, the Potency result in the assay on SC27B and with TAB113 was “inactive” each time.

With `CO/N=C(/C(=O)N[C@@H]1C(=O)N2C(C(=O)O)=C(CSc3nnnn3C)CS[C@H]12)c1csc(N)n1`, the Potency result with AA1029, with AS120, with C2A, in the assay on CP201, in the assay on CP237 and with CP250 was “inactive” throughout. Moreover, the Potency result in the assay on CP256, in the assay with CP268, with CP305, with CP315, with CP325 and in the assay on DIV30 was “inactive” throughout. For the same compound, the Potency entry with HB3, with JCK, in the assay on N140, with P94_40, in the assay on PAD and in the assay on SC27B was “inactive” throughout. Also, in the assay with TAB113, the Potency result was “inactive”.

As for `CC(=O)N1CC(O)CC1C(=O)O` (stereo not drawn), the Potency entry with AA1029, in the assay with AS120, in the assay with C2A, in the assay on CP201, in the assay with CP203 and in the assay with CP237 was “inactive” in each case. Also, the Potency result in the assay on CP250, in the assay with CP256, in the assay on CP268, in the assay with CP305, in the assay with CP315 and in the assay with CP325 was “inactive” each time. Besides, the Potency result in the assay on DIV30, in the assay on HB3, in the assay on JCK, with N140, in the assay with P94_40 and in the assay on PAD was “inactive” in each case. In addition, in the assay with SC27B, the Potency result is “inactive”.

As for `CC(=O)C1(O)Cc2c(O)c3c(c(O)c2C(OC2CC(N)C(O)C(C)O2)C1)C(=O)c1c(O)cccc1C3=O` (stereo not drawn), the Potency is 5.01 µM (active) in the assay with AA1029; 4.47 µM (active) in the assay with AS120; 8.91 µM (active) in the assay on C2A; 2.82 µM (active) with CP237; 11.2 µM (active) in the assay on CP250; 10 µM (active) with CP256. Besides, the Potency in the assay on HB3 was 6.31 µM (active); with JCK, 12.6 µM (active); with N140, 7.08 µM (active); in the assay with P94_40, 5.01 µM (active); with PAD it was 10 µM (active); in the assay on SC27B, 4.47 µM (active). In addition, the Potency in the assay with TAB113 was 6.31 µM (active).
